# Data taken from PubChem BioAssay AID1159580 (chemical genetic matrix, 2015).
# Screen size: about 5,500 compounds; about 2,000 (36%) were called active. Inconclusive results (about 18%) are left out. This is one part of the list. Unmarked numbers belong to inactive results. No stated cut-off is given here; in the data, active means normalized growth mostly below about 0.91 (no sharp cut-off); inconclusive means no clear call, values can overlap the other calls; inactive means mostly above about 0.92.
# Test: chemical genetic growth profiling, strain panel (AID 1159580);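 further: tested at 20 µM; growth read once vehicle control cultures reached saturation at 30 °C; 1 = growth at the plate median or of vehicle wells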
# Conditions: growth OD
# [1] = S. cerevisiae deletion strains, locus YDL101C, strain DUN1, stronger effect = lower value
# [2] = S. cerevisiae deletion strains, locus YHR030C, strain SLT2, stronger effect = lower value
smiles,measurement,setting,value
COc1cccc(C(=O)C(C#N)=C(SC)SC)c1,normalized growth,"S. cerevisiae deletion strains, locus YAR019C, strain CDC15, stronger effect = lower value",0.875 (active)
same,normalized growth,"S. cerevisiae deletion strains, locus YBL105C, strain PKC1, stronger effect = lower value",0.88 (active)
same,normalized growth,"S. cerevisiae deletion strains, locus YBR135W, strain CKS1, stronger effect = lower value",0.87 (active)
same,normalized growth,"S. cerevisiae deletion strains, locus YBR136W, strain MEC1, stronger effect = lower value",0.879 (active)
same,normalized growth,"S. cerevisiae deletion strains, locus YBR160W, strain CDC28, stronger effect = lower value",0.878 (active)
same,normalized growth,"S. cerevisiae deletion strains, locus YDL017W, strain CDC7, stronger effect = lower value",0.881 (active)
same,normalized growth,"S. cerevisiae deletion strains, locus YDL028C, strain MPS1, stronger effect = lower value",0.884 (active)
same,normalized growth,[1],0.901 (active)
same,normalized growth,"S. cerevisiae deletion strains, locus YDL108W, strain KIN28, stronger effect = lower value",0.894 (active)
same,normalized growth,"S. cerevisiae deletion strains, locus YDL132W, strain cdc53, stronger effect = lower value",0.874 (active)
same,normalized growth,"S. cerevisiae deletion strains, locus YDL214C, strain PRR2, stronger effect = lower value",0.429 (active)
same,normalized growth,"S. cerevisiae deletion strains, locus YDR052C, strain DBF4, stronger effect = lower value",0.879 (active)
same,normalized growth,"S. cerevisiae deletion strains, locus YDR054C, strain cdc34, stronger effect = lower value",0.855 (active)
same,normalized growth,"S. cerevisiae deletion strains, locus YDR226W, strain ADK1, stronger effect = lower value",0.87 (active)
same,normalized growth,"S. cerevisiae deletion strains, locus YDR477W, strain SNF1, stronger effect = lower value",0.393 (active)
same,normalized growth,"S. cerevisiae deletion strains, locus YER123W, strain YCK3, stronger effect = lower value",0.256 (active)
same,normalized growth,"S. cerevisiae deletion strains, locus YER133W, strain GLC7, stronger effect = lower value",0.295 (active)
same,normalized growth,"S. cerevisiae deletion strains, locus YFL009W, strain cdc4, stronger effect = lower value",0.869 (active)
same,normalized growth,"S. cerevisiae deletion strains, locus YFL029C, strain CAK1, stronger effect = lower value",0.872 (active)
same,normalized growth,"S. cerevisiae deletion strains, locus YFR003C, strain YPI1, stronger effect = lower value",0.88 (active)
same,normalized growth,"S. cerevisiae deletion strains, locus YFR019W, strain FAB1, stronger effect = lower value",0.287 (active)
same,normalized growth,"S. cerevisiae deletion strains, locus YFR028C, strain CDC14, stronger effect = lower value",0.868 (active)
same,normalized growth,"S. cerevisiae deletion strains, locus YGR040W, strain KSS1, stronger effect = lower value",0.331 (active)
same,normalized growth,"S. cerevisiae deletion strains, locus YGR052W, strain FMP48, stronger effect = lower value",0.294 (active)
same,normalized growth,"S. cerevisiae deletion strains, locus YGR092W, strain DBF2, stronger effect = lower value",0.206 (active)
same,normalized growth,[2],0.192 (active)
same,normalized growth,"S. cerevisiae deletion strains, locus YHR079C, strain IRE1, stronger effect = lower value",0.307 (active)
same,normalized growth,"S. cerevisiae deletion strains, locus YHR082C, strain KSP1, stronger effect = lower value",0.298 (active)
same,normalized growth,"S. cerevisiae deletion strains, locus YHR205W, strain SCH9, stronger effect = lower value",0.321 (active)
same,normalized growth,"S. cerevisiae deletion strains, locus YIL147C, strain SLN1, stronger effect = lower value",0.885 (active)
same,normalized growth,"S. cerevisiae deletion strains, locus YJL095W, strain BCK1, stronger effect = lower value",0.264 (active)
same,normalized growth,"S. cerevisiae deletion strains, locus YJL128C, strain PBS2, stronger effect = lower value",0.89
same,normalized growth,"S. cerevisiae deletion strains, locus YJL157C, strain FAR1, stronger effect = lower value",0.37 (active)
same,normalized growth,"S. cerevisiae deletion strains, locus YJR016C, strain ILV3, stronger effect = lower value",0.874 (active)
same,normalized growth,"S. cerevisiae deletion strains, locus YJR066W, strain TOR1 (second series), stronger effect = lower value",0.275 (active)
same,normalized growth,"S. cerevisiae deletion strains, locus YJR066W, strain TOR1, stronger effect = lower value",0.268 (active)
same,normalized growth,"S. cerevisiae deletion strains, locus YKL048C, strain ELM1, stronger effect = lower value",0.45 (active)
same,normalized growth,"S. cerevisiae deletion strains, locus YKL067W, strain YNK1, stronger effect = lower value",0.508 (active)
same,normalized growth,"S. cerevisiae deletion strains, locus YKL101W, strain HSL1, stronger effect = lower value",0.434 (active)
same,normalized growth,"S. cerevisiae deletion strains, locus YKL193C, strain SDS22, stronger effect = lower value",0.886 (active)
same,normalized growth,"S. cerevisiae deletion strains, locus YKL203C, strain TOR2, stronger effect = lower value",0.291 (active)
same,normalized growth,"S. cerevisiae deletion strains, locus YLR113W, strain HOG1, stronger effect = lower value",0.324 (active)
same,normalized growth,"S. cerevisiae deletion strains, locus YLR133W, strain CKI1, stronger effect = lower value",0.44 (active)
same,normalized growth,"S. cerevisiae deletion strains, locus YLR403W, strain SFP1, stronger effect = lower value",0.265 (active)
same,normalized growth,"S. cerevisiae deletion strains, locus YML070W, strain DAK1, stronger effect = lower value",0.346 (active)
same,normalized growth,"S. cerevisiae deletion strains, locus YMR001C, strain CDC5, stronger effect = lower value",0.876 (active)
same,normalized growth,"S. cerevisiae deletion strains, locus YMR205C, strain PFK2 (second series), stronger effect = lower value",0.526 (active)
same,normalized growth,"S. cerevisiae deletion strains, locus YMR277W, strain FCP1, stronger effect = lower value",0.881 (active)
same,normalized growth,"S. cerevisiae deletion strains, locus YNL006W, strain LST8, stronger effect = lower value",0.887 (active)
same,normalized growth,"S. cerevisiae deletion strains, locus YNL020C, strain ARK1, stronger effect = lower value",0.432 (active)
same,normalized growth,"S. cerevisiae deletion strains, locus YNL161W, strain CBK1, stronger effect = lower value",0.871 (active)
same,normalized growth,"S. cerevisiae deletion strains, locus YNL183C, strain NPR1, stronger effect = lower value",0.298 (active)
same,normalized growth,"S. cerevisiae deletion strains, locus YNL207W, strain RIO2, stronger effect = lower value",0.88 (active)
same,normalized growth,"S. cerevisiae deletion strains, locus YNL222W, strain SSU72, stronger effect = lower value",0.891 (active)
same,normalized growth,"S. cerevisiae deletion strains, locus YNL307C, strain MCK1 (second series), stronger effect = lower value",0.293 (active)
same,normalized growth,"S. cerevisiae deletion strains, locus YOL078W, strain AVO1, stronger effect = lower value",0.868 (active)
same,normalized growth,"S. cerevisiae deletion strains, locus YOL136C, strain PFK27, stronger effect = lower value",0.301 (active)
same,normalized growth,"S. cerevisiae deletion strains, locus YOR061W, strain CKA2, stronger effect = lower value",0.423 (active)
same,normalized growth,"S. cerevisiae deletion strains, locus YOR119C, strain RIO1, stronger effect = lower value",0.317 (active)
same,normalized growth,"S. cerevisiae deletion strains, locus YOR231W, strain MKK1, stronger effect = lower value",0.366 (active)
same,normalized growth,"S. cerevisiae deletion strains, locus YOR329C, strain SCD5, stronger effect = lower value",0.872 (active)
same,normalized growth,"S. cerevisiae deletion strains, locus YPL031C, strain PHO85, stronger effect = lower value",0.309 (active)
same,normalized growth,"S. cerevisiae deletion strains, locus YPL153C, strain RAD53, stronger effect = lower value",0.387 (active)
same,normalized growth,"S. cerevisiae deletion strains, locus YPL204W, strain HRR25, stronger effect = lower value",0.294 (active)
same,normalized growth,"S. cerevisiae deletion strains, locus YPL209C, strain IPL1, stronger effect = lower value",0.877 (active)
same,normalized growth,"S. cerevisiae deletion strains, locus YPL256C, strain CLN2, stronger effect = lower value",0.292 (active)
same,normalized growth,"S. cerevisiae deletion strains, locus YPR025C, strain CCL1, stronger effect = lower value",0.875 (active)
same,normalized growth,"S. cerevisiae deletion strains, locus YPR106W, strain ISR1, stronger effect = lower value",0.893
same,normalized growth,"S. cerevisiae deletion strains, locus YPR111W, strain DBF20, stronger effect = lower value",0.902
same,normalized growth,"S. cerevisiae deletion strains, strain NNK1, stronger effect = lower value",0.89
same,normalized growth,"S. cerevisiae deletion strains, strain TSCII, stronger effect = lower value",0.867 (active)
COc1cccc(CC(=O)NN)c1,normalized growth,"S. cerevisiae deletion strains, locus YAL013W, strain DEP1, stronger effect = lower value",0.982
same,normalized growth,"S. cerevisiae deletion strains, locus YBR229C, strain ROT2, stronger effect = lower value",1.02
same,normalized growth,[1],1.05
same,normalized growth,"S. cerevisiae deletion strains, locus YDL134C, strain PPH21, stronger effect = lower value",0.995
same,normalized growth,"S. cerevisiae deletion strains, locus YDR150W, strain NUM1, stronger effect = lower value",1.03
same,normalized growth,"S. cerevisiae deletion strains, locus YEL061C, strain CIN8, stronger effect = lower value",1
same,normalized growth,"S. cerevisiae deletion strains, locus YGR078C, strain PAC10, stronger effect = lower value",1.04
same,normalized growth,"S. cerevisiae deletion strains, locus YGR229C, strain SMI1, stronger effect = lower value",0.999
same,normalized growth,[2],1.06
same,normalized growth,"S. cerevisiae deletion strains, locus YHR087W, strain rtc3, stronger effect = lower value",0.971
same,normalized growth,"S. cerevisiae deletion strains, locus YJL187C, strain SWE1, stronger effect = lower value",0.981
same,normalized growth,"S. cerevisiae deletion strains, locus YJR043C, strain POL32, stronger effect = lower value",1.02
same,normalized growth,"S. cerevisiae deletion strains, locus YJR075W, strain HOC1, stronger effect = lower value",0.991
same,normalized growth,"S. cerevisiae deletion strains, locus YKL190W, strain CNB1, stronger effect = lower value",1
same,normalized growth,"S. cerevisiae deletion strains, locus YLR039C, strain RIC1, stronger effect = lower value",1.02
same,normalized growth,"S. cerevisiae deletion strains, locus YLR058C, strain SHM2 (second series), stronger effect = lower value",0.987
same,normalized growth,"S. cerevisiae deletion strains, locus YLR085C, strain ARP6, stronger effect = lower value",0.995
same,normalized growth,"S. cerevisiae deletion strains, locus YLR262C, strain YPT6, stronger effect = lower value",0.98
same,normalized growth,"S. cerevisiae deletion strains, locus YML094W, strain GIM5, stronger effect = lower value",0.982
same,normalized growth,"S. cerevisiae deletion strains, locus YMR219W, strain ESC1, stronger effect = lower value",0.986
same,normalized growth,"S. cerevisiae deletion strains, locus YMR263W, strain SAP30, stronger effect = lower value",1
same,normalized growth,"S. cerevisiae deletion strains, locus YMR307W, strain GAS1, stronger effect = lower value",0.987
same,normalized growth,"S. cerevisiae deletion strains, locus YNL153C, strain GIM3, stronger effect = lower value",1.04
same,normalized growth,"S. cerevisiae deletion strains, locus YNL298W, strain CLA4 (second series), stronger effect = lower value",1.02
same,normalized growth,"S. cerevisiae deletion strains, locus YNL322C, strain KRE1, stronger effect = lower value",1.01
same,normalized growth,"S. cerevisiae deletion strains, locus YNR030W, strain Alg12, stronger effect = lower value",0.986
same,normalized growth,"S. cerevisiae deletion strains, locus YPL055C, strain LGE1, stronger effect = lower value",0.96
same,normalized growth,"S. cerevisiae deletion strains, locus YPL241C, strain CIN2, stronger effect = lower value",1.01
same,normalized growth,"S. cerevisiae deletion strains, locus YPR135W, strain CTF4, stronger effect = lower value",1.04
same,normalized growth,"S. cerevisiae strains, strain wild type, stronger effect = lower value",1.02
